Assay results as given in the supplement of paper PMC10849652.
About 8,800 targets were measured; listed, in parts, are those with a hit and a random draw of the rest. About 0.5% of all pairs of compound and target were hits. Values without a mark were called inactive.

Legend:
Test in all cases: log2 fold change, soluble protein after heating vs DMSO (PISA); higher = thermal stabilisation; K562 lysate, 10 uM; active = over 0.2 and 3.5 SD of the protein, either way, in both replicates (recomputed)
[1] = compound: C1=CC=C(C=C1)[C@H](COC2=CC3=C(C=C2)NC(=O)N3)NC(=O)C4=CC=CN(C4=O)CC5=CC(=C(C=C5)F)F
Procedure, shortened: (§1)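 Following dounce homogenisation of K562 pellets in PBS pH 7.4 with 1 mM MgCl2, crude extract at 1 mg/mL protein was incubated for 30 min with 10 μM compound. Aliquots were then heated for 3 min over 48°C-58°C and pooled, NP-40 was added to 0.5% at 4°C, and soluble protein was recovered as the supernatant at 21,000xg for 90 min. Channel-sum-equalised TMTpro 16plex LC-MS/MS quantified this protein. Each value, from duplicates, is a log-two fold change in thermal stability relative to solvent controls.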

[2] = compound: CC1=C(SC2=C1C(=N[C@H](C3=NN=C(N32)C)CC(=O)N)C4=CC=C(C=C4)Cl)C
Procedure, shortened: as §1

[3] = compound: CC1=C2C(=CC=C1)N=C(N(C2=O)C3=CC=CC=C3C)CN4C=NC5=C(N=CN=C54)N
Procedure, shortened: as §1

[4] = compound: Cc1sc2c(c1C)C(c1ccc(Cl)cc1)=N[C@@H](CC(=O)OC(C)(C)C)c1nnc(C)n1-2
Procedure, shortened: as §1

[5] = compound: c1ccc([C@@H]2C[C@H]2NC2CCNCC2)cc1
Procedure, shortened: as §1

Sequence of UniProt P14314 (P14314 whole entry, looked up): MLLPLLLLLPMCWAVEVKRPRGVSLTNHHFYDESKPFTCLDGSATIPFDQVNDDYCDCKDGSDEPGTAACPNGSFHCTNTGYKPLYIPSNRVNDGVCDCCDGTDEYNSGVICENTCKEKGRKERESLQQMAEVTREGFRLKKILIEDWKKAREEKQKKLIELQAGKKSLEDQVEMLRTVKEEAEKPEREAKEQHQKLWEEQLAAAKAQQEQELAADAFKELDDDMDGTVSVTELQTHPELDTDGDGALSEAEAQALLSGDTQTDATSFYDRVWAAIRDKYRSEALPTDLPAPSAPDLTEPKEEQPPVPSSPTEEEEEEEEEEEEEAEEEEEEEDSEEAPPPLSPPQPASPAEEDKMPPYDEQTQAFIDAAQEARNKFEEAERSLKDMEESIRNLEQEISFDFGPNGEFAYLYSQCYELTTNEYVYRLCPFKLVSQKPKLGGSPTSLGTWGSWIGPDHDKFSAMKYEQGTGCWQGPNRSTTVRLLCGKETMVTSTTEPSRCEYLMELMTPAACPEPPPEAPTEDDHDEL
Sequence of UniProt Q16875 (Q16875 whole entry, looked up): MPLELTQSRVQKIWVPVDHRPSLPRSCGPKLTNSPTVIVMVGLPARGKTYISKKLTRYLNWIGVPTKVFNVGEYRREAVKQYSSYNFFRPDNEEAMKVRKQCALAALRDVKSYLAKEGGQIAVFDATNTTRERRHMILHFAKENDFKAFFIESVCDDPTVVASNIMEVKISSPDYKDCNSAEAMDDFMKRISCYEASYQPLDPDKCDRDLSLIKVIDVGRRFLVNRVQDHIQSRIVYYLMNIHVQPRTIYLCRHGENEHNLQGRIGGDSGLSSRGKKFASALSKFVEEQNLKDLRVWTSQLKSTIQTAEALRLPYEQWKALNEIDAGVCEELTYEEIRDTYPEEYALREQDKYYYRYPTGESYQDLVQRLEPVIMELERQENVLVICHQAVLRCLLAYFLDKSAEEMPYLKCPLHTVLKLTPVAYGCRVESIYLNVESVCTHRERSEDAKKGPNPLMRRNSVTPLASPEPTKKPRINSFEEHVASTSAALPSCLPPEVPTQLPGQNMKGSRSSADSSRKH
Sequence of UniProt Q86UU1 (Q86UU1 whole entry, looked up): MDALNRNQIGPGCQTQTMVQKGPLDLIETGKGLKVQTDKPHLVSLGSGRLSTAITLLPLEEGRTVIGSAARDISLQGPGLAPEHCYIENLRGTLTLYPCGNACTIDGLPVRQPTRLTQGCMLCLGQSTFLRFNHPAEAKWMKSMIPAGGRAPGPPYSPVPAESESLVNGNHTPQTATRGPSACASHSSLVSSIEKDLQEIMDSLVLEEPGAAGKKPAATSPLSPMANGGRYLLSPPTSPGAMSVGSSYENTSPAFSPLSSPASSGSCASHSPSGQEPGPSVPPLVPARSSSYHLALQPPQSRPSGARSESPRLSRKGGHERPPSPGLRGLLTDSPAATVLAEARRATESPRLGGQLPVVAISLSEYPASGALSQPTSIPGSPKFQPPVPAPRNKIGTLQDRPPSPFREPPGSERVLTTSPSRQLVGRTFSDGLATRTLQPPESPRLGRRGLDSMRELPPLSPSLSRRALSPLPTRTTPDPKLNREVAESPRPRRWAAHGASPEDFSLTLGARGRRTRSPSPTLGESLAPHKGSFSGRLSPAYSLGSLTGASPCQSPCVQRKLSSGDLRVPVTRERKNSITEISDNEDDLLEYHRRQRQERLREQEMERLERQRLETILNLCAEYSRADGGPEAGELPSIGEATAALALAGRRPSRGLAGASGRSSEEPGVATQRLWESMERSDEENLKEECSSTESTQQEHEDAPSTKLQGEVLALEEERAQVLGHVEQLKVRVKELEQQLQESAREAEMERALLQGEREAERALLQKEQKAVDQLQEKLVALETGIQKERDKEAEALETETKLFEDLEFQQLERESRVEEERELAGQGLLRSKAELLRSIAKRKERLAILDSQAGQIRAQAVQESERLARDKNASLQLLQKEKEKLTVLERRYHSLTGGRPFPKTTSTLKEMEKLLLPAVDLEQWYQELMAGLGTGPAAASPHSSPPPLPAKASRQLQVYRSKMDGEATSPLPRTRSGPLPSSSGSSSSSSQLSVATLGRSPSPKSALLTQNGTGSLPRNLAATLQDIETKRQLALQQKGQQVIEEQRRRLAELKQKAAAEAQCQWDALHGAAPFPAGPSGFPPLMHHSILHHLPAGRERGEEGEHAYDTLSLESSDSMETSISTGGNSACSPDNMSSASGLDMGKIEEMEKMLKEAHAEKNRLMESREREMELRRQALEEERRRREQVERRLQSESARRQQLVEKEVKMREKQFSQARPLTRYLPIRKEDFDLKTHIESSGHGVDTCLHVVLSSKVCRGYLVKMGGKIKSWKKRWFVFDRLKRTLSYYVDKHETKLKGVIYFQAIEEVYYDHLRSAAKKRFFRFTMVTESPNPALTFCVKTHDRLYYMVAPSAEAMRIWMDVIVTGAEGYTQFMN
Sequence of UniProt Q8TCD6 (Q8TCD6 whole entry, looked up): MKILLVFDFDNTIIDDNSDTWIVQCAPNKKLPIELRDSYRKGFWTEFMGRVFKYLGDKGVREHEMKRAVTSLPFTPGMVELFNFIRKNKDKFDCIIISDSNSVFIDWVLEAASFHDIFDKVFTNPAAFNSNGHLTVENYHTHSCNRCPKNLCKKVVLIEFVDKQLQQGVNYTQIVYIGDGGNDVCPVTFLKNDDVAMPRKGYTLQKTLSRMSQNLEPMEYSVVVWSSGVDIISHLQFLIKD
Sequence of UniProt Q96CD2 (Q96CD2 whole entry, looked up): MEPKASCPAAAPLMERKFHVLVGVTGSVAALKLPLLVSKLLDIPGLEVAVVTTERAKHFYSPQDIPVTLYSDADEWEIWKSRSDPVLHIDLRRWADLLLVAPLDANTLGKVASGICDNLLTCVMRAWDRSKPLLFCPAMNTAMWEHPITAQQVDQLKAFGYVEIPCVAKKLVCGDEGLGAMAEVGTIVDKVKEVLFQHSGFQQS
Sequence of UniProt Q29RF7 (Q29RF7 whole entry, looked up): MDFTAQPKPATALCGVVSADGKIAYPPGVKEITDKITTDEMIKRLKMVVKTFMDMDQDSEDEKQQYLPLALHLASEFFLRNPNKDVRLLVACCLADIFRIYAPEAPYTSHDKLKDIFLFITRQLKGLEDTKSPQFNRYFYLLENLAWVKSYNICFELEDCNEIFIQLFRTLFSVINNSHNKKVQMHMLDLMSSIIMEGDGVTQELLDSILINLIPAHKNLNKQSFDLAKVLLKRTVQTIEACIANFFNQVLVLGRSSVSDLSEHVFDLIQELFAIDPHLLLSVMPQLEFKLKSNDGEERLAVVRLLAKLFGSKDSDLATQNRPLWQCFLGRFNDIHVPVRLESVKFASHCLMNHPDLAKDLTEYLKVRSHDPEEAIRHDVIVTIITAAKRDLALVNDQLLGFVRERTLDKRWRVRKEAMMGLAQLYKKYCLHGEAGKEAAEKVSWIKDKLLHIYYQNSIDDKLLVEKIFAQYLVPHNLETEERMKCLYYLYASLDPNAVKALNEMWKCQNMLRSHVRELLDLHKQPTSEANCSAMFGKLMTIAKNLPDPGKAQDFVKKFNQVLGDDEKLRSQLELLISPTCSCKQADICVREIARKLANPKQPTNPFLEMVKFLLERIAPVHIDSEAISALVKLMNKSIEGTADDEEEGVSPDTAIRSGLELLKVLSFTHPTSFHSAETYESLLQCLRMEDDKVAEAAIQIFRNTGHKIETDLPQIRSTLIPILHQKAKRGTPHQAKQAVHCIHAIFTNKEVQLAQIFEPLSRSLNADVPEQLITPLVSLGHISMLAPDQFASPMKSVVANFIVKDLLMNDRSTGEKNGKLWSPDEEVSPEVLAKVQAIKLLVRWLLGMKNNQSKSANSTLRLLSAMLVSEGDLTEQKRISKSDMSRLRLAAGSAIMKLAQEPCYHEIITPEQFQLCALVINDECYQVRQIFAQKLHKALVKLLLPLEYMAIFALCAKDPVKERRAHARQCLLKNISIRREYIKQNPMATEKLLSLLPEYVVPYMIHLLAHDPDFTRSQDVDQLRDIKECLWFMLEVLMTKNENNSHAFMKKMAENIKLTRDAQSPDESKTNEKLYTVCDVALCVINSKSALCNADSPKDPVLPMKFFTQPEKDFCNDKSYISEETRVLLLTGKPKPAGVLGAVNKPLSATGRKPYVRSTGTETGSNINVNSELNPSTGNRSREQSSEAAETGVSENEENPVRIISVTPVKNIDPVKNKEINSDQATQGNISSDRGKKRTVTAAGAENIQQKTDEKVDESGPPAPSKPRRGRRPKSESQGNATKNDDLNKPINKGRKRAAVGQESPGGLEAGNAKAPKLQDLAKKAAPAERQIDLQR
Sequence of UniProt P28328 (P28328 whole entry, looked up): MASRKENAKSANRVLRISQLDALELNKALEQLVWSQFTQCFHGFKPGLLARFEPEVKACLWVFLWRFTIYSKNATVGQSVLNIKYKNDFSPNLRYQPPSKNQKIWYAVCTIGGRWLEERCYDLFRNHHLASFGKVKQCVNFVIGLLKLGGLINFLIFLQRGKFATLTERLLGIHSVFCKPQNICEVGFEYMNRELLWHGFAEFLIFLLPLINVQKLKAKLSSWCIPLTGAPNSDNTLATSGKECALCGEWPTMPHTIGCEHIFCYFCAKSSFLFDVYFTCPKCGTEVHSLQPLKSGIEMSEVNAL
Sequence of UniProt Q9HBH1 (Q9HBH1 whole entry, looked up): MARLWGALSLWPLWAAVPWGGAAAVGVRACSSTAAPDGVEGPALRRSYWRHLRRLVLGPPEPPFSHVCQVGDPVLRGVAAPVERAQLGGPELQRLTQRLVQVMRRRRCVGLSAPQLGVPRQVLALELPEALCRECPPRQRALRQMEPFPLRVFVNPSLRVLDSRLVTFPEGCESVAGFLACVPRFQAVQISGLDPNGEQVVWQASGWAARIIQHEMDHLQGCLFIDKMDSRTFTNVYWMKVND
Sequence of UniProt Q9Y244 (Q9Y244 whole entry, looked up): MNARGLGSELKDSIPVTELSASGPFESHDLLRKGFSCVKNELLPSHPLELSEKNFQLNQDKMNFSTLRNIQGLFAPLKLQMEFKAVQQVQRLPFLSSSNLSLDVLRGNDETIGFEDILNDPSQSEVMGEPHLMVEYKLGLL

Target | log2 fold change [1] | log2 fold change [2] | log2 fold change [3] | log2 fold change [4] | log2 fold change [5]
PDF (UniProt Q9HBH1) | -0.056 | -0.007 | -0.024 | 0.024 | 0.028
PPP2CA (UniProt P67775) | -0.108 | 0.037 | 0.037 | 0.092 | -0.092
PRKCSH (UniProt P14314) | 0 | -0.002 | -0.017 | 0.041 | 0.021
POLR2F (UniProt P61218) | 0.013 | -0.105 | -0.163 | 0.381 | 0.359
POGK (UniProt Q9P215) | -0.142 | 0.13 | -0.008 | 0.016 | -0.068
PFAS (UniProt O15067) | 0.007 | 0.017 | 0.02 | 0.042 | 0.023
PHLDB1 (UniProt Q86UU1) | -0.006 | 0.007 | 0.054 | -0.027 | 0.036
PDCD4 (UniProt Q53EL6) | -0.026 | 0.005 | -0.007 | 0.002 | 0.001
PPCDC (UniProt Q96CD2) | -0.02 | 0.034 | -0.054 | -0.074 | -0.191
PFKP (UniProt Q01813) | -0.005 | 0.02 | 0.043 | -0.031 | 0.027
PPIL3 (UniProt Q9H2H8) | 0.067 | -0.012 | 0.035 | 0.028 | -0.237 (active)
PDS5A (UniProt Q29RF7) | -0.049 | -0.031 | 0.017 | -0.011 | 0.019
PRIM2 (UniProt P49643) | 0.004 | 0.026 | 0.016 | 0.009 | 0.028
PPP3CA isoform 2 (UniProt Q08209) | -0.026 | -0.115 | -0.017 | 0.004 | 0.043
PRMT8 (UniProt Q9NR22) | -0.016 | 0.031 | 0.01 | -0.041 | -0.147
PHOSPHO2 (UniProt Q8TCD6) | -0.029 | 0.02 | 0.046 | -0.053 | 0.061
PDCD6IP (UniProt Q8WUM4) | -0.077 | 0.086 | 0.037 | 0.043 | 0.085
PDXK (UniProt O00764) | 0.014 | -0.039 | -0.029 | -0.028 | -0.056
PFKFB3 isoform 4 (UniProt Q16875) | -0.04 | 0.047 | 0.057 | 0.018 | 0.041
PREP (UniProt P48147) | 0.006 | 0.02 | 0.013 | -0.02 | 0.03
PPIC (UniProt P45877) | 0.209 | -0.242 | 0.12 | 0.005 | 0.055
POMP (UniProt Q9Y244) | 0.077 | -0.053 | 0.045 | -0.036 | 0.061
PIK3CG (UniProt P48736) | -0.076 | -0.065 | 0.109 | -0.047 | -0.105
PEX2 (UniProt P28328) | -0.243 | 0.053 | -0.048 | 0.116 | -0.365
